The campaign covered roughly 5,500 compounds. About 2,000 (36%) were called active. About 18% were inconclusive and are not listed. No stated cut-off is given here; in the data, active means normalized growth mostly below about 0.91 (no sharp cut-off); inconclusive means no clear call, values can overlap the other calls; inactive means mostly above about 0.92. The list shows a part of the results.
Assay: chemical genetic growth profiling, strain panel (AID 1159580);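 further: tested at 20 µM; growth read once vehicle control cultures reached saturation at 30 °C; 1 = growth at the plate median or of vehicle wells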
Details: S. cerevisiae deletion strains, growth OD

Measured: normalized growth

CNC(=O)Oc1cccc2c1OC(C)(C)O2
inactive: locus YAL013W, strain DEP1, stronger effect = lower value 1.01 | locus YAL021C, strain ccr4, stronger effect = lower value 0.991 | locus YAL026C, strain drs2, stronger effect = lower value 1 | locus YAL030W, strain snc1, stronger effect = lower value 1.01 | locus YBL061C, strain skt5, stronger effect = lower value 1 | locus YBR009C, strain hhf1, stronger effect = lower value 1 | locus YBR021W, strain FUR4, stronger effect = lower value 1.03 | locus YBR023C, strain chs3, stronger effect = lower value 1 | locus YBR171W, strain sec66, stronger effect = lower value 1.01 | locus YBR229C, strain ROT2, stronger effect = lower value 1.02 | locus YBR231C, strain swc5, stronger effect = lower value 1 | locus YBR279W, strain paf1, stronger effect = lower value 0.994 | locus YCL011C, strain gbp2, stronger effect = lower value 1 | locus YCL016C, strain dcc1, stronger effect = lower value 1 | locus YCL029C, strain bik1, stronger effect = lower value 0.999 | locus YCL061C, strain MRC1, stronger effect = lower value 0.998 | locus YCL069W, strain vba3, stronger effect = lower value 0.998 | locus YCR088W, strain abp1, stronger effect = lower value 1 | locus YDL005C, strain med2, stronger effect = lower value 0.996 | locus YDL035C, strain GPR1, stronger effect = lower value 1.02 | locus YDL040C, strain nat1, stronger effect = lower value 1 | locus YDL074C, strain BRE1, stronger effect = lower value 1.07 | locus YDL101C, strain DUN1, stronger effect = lower value 1.03 | locus YDL134C, strain PPH21, stronger effect = lower value 1.02 | locus YDL185W, strain tfp1, stronger effect = lower value 0.995 | locus YDL192W, strain arf1, stronger effect = lower value 0.993 | locus YDR001C, strain nth1, stronger effect = lower value 1 | locus YDR069C, strain doa4, stronger effect = lower value 1 | locus YDR101C, strain arx1, stronger effect = lower value 0.989 | locus YDR137W, strain rgp1, stronger effect = lower value 1.05 | locus YDR150W, strain NUM1, stronger effect = lower value 1.02 | locus YDR159W, strain sac3, stronger effect = lower value 0.988 | locus YDR162C, strain NBP2, stronger effect = lower value 1.02 | locus YDR195W, strain ref2 0.967 | locus YDR297W, strain sur2, stronger effect = lower value 0.997 | locus YDR318W, strain mcm21, stronger effect = lower value 0.996 | locus YDR334W, strain swr1, stronger effect = lower value 1.01 | locus YDR335W, strain msn5, stronger effect = lower value 0.995 | locus YDR388W, stronger effect = lower value 0.996 | locus YDR392W, strain spt3, stronger effect = lower value 0.814 | locus YDR502C, strain sam2, stronger effect = lower value 0.997 | locus YEL003W, strain gim4, stronger effect = lower value 0.999 | locus YEL037C, strain rad23, stronger effect = lower value 0.998 | locus YEL061C, strain CIN8 (second series), stronger effect = lower value 1.01 | locus YEL061C, strain CIN8, stronger effect = lower value 1.01 | locus YER015W, strain faa2, stronger effect = lower value 1 | locus YER016W, strain bim1, stronger effect = lower value 0.998 | locus YER110C, stronger effect = lower value 1 | locus YER111C, strain swi4, stronger effect = lower value 0.992 | locus YER155C, strain BEM2 (second series), stronger effect = lower value 0.998 | locus YER155C, strain BEM2, stronger effect = lower value 1.02 | locus YER167W, strain BCK2, stronger effect = lower value 1.01 | locus YFR010W, strain ubp6, stronger effect = lower value 0.987 | locus YGL078C, strain dbp3, stronger effect = lower value 0.99 | locus YGL086W, strain mad1, stronger effect = lower value 0.996 | locus YGL167C, strain pmr1, stronger effect = lower value 1 | locus YGL173C, strain kem1, stronger effect = lower value 1 | locus YGL227W, strain vid30, stronger effect = lower value 0.999 | locus YGL240W, strain doc1, stronger effect = lower value 0.986 | locus YGL248W, strain PDE1, stronger effect = lower value 1.01 | locus YGL253W, strain hxk2, stronger effect = lower value 1 | locus YGR078C, strain PAC10, stronger effect = lower value 1.02 | locus YGR135W, strain pre9, stronger effect = lower value 0.999 | locus YGR229C, strain SMI1, stronger effect = lower value 1.03 | locus YGR252W, strain gcn5, stronger effect = lower value 0.941 | locus YHR013C, strain ard1, stronger effect = lower value 0.946 | locus YHR027C, strain rpn1, stronger effect = lower value 1.01 | locus YHR030C, strain SLT2, stronger effect = lower value 1.02 | locus YHR079C, strain IRE1 (second series), stronger effect = lower value 0.99 | locus YHR094C, strain hxt1, stronger effect = lower value 0.995 | locus YHR129C, strain ARP1, stronger effect = lower value 1.02 | locus YHR142W, strain chs7, stronger effect = lower value 1 | locus YHR200W, strain rpn10, stronger effect = lower value 0.995 | locus YIL066C, strain RNR3, stronger effect = lower value 1.02 | locus YIL073C, strain SPO22, stronger effect = lower value 0.954 | locus YIL125W, strain kgd1, stronger effect = lower value 1 | locus YIR030C, strain dcg1, stronger effect = lower value 0.995 | locus YJL092W, strain hpr5, stronger effect = lower value 1 | locus YJL095W, strain BCK1 (second series), stronger effect = lower value 0.997 | locus YJL095W, strain BCK1, stronger effect = lower value 1.04 | locus YJL115W, strain asf1, stronger effect = lower value 0.997 | locus YJL129C, strain trk1, stronger effect = lower value 1.02 | locus YJL134W, strain LCB3, stronger effect = lower value 1.02 | locus YJL154C, strain vps35, stronger effect = lower value 1 | locus YJL164C, strain tpk1, stronger effect = lower value 0.991 | locus YJL166W, strain qcr8, stronger effect = lower value 0.992 | locus YJL168C, strain set2, stronger effect = lower value 0.991 | locus YJL187C, strain SWE1 (second series), stronger effect = lower value 1.01 | locus YJL187C, strain SWE1, stronger effect = lower value 1.01

— PubChem BioAssay AID1159580 (chemical genetic matrix, 2015)
